Data taken from PubChem BioAssay (Tox21).
Values joined by “and” are separate entries in the source; they are usually repeats but may differ in a detail not shown here. Identical values can stand only once. Results filed as inconclusive are left out. Entries that show only a call come without a potency. Where a structure was tested more than once in an assay, its records may differ in their call. Active and inactive are the calls of the source. Unless noted, calls follow the shape of the full dose curve.

Tests used:
[1] = Nuclear factor erythroid 2-related factor 2/antioxidant responsive element (Nrf2/ARE) small molecule agonists: qHTS cell viability counter screen in human keratinocytes (AID 1919968; active = well fitted curve in the direction sought with a large enough effect in the repeat runs; an effect the other way counts as inactive or inconclusive; also: nearly all actives have a fitted effect of over 55% in size)
Method in brief: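 Parallel cytotoxicity read: KeratinoSens HaCaT cells, compound treatment 23 h, viability by CellTiter-Fluor fluorescence 1 h post-reagent.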

[2] = molecular target: Gonadotropin-releasing hormone receptor (Homo sapiens) (UniProt P30968); assay: Human gonadotropin-releasing hormone receptor (GnRHR) small molecule agonists, calcium flux assay in GnRHR-HEK293 cells (AID 1920063); also: nearly all actives have a fitted effect of over 35% in size
Method in brief: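 Calcium flux, agonist mode, human GnRHR stably integrated in HEK293; dye 1 h at 37 C before compound; Ex/Em=480/540 kinetic read, 3 min; 15 concentrations, triplicate.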

[3] = molecular target: KiSS-1 receptor (Homo sapiens) (UniProt Q969F8); assay: Human kisspeptin (KISS1R) small molecule agonists, calcium flux assay in KISS1R-HEK293 cells (AID 1920064; active = well fitted curve in the direction sought with a large enough effect in the repeat runs; an effect the other way counts as inactive or inconclusive)
Method in brief: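 Triplicate 15-concentration series were applied to dye-loaded human KISS1R HEK293 cells, and agonist-evoked calcium fluorescence was captured for 3 min.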

[4] = G protein-coupled receptor (GPCR) small molecule agonists, calcium flux assay: HEK293 wild type cell line counter screen (AID 1920065)
Method in brief: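 Non-specific calcium responders were flagged by adding DMSO-dissolved compounds to dye-loaded cells and reading 480/540 nm fluorescence each second for 3 min; ATP served as positive control.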

[5] = p53 small molecule agonists, cell-based qHTS assay with human liver microsomes (AID 1963577)
Method in brief: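 Compounds act here after metabolic activation: human liver microsomes and NADPH, both at 0.5 mg/mL final, were co-added to p53RE-bla cells. Incubation ran 16 h at 37 C, followed by LiveBLAzer detection.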

[6] = p53 small molecule agonists, cell-based qHTS assay with rat liver microsomes (AID 1963578)
Method in brief: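 Read-out is beta-lactamase reporter fluorescence (LiveBLAzer, 2 h, room temperature, dark) in p53RE-bla cells treated 16 h at 37 C with compound, rat liver microsomes and NADPH, both 0.5 mg/mL final.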

[7] = p53 small molecule agonists, cell-based qHTS assay with human liver microsomes: qHTS cell viability counter screen (AID 1963579); also: nearly all actives have a fitted effect of over 45% in size
Method in brief: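 Cells carrying the p53 response-element beta-lactamase reporter are treated for 16 h at 37 C with test compounds in the presence of human liver microsomes and NADPH (both 0.5 mg/mL final); ATP-based CellTiter-Glo luminescence then reports viability.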

[8] = p53 small molecule agonists, cell-based qHTS assay with rat liver microsomes: qHTS cell viability counter screen (AID 1963580); also: nearly all actives have a fitted effect of over 45% in size
Method in brief: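 Counter screen for cytotoxicity under metabolic activation: rat liver microsomes and NADPH, 0.5 mg/mL final each, added with compounds to p53RE-bla HCT-116 cells; 16 h at 37 C, then ATP luminescence read.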

[9] = p53 small molecule agonists, cell-based qHTS assay: qHTS cell viability counter screen (AID 1963581); also: nearly all actives have a fitted effect of over 45% in size
Method in brief: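 Multiplexed with the reporter read, a CellTiter-Glo step (30 min, room temperature) gauges ATP-based viability of HCT-116 p53RE-bla cells after 16 h compound incubation at 37 C.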

[10] = p53 small molecule agonists, cell-based qHTS assay (AID 1963582; active = well fitted activation curve with a large enough effect in the signal ratio in the repeat runs, not every such curve was filed as active; the % refers to the signal ratio)
Method in brief: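 Beta-lactamase reporter cells (p53RE-bla) treated with compounds for 16 h at 37 C; FRET substrate, 2 h, room temperature; fluorescence intensity.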

[11] = molecular target: 5-hydroxytryptamine receptor 2A (Homo sapiens) (UniProt P28223); assay: 5-hydroxytryptamine receptor 2A (HTR2A) small molecule antagonists, cell-based qHTS assay (AID 1963586); also: nearly all actives have a fitted effect of over 45% in size; also: potency is read from the fitted curve at half-maximal effect
Method in brief: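 CHO cells stably expressing human HTR2A were plated for 18 h at 37 C, then loaded with calcium dye for 1 h. Compounds were preincubated 5 min at room temperature before DOI (4 nM solution) was added. Kinetic fluorescence was read for 3 min.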

[12] = molecular target: 5-hydroxytryptamine receptor 2A (Homo sapiens) (UniProt P28223); assay: 5-hydroxytryptamine receptor 2A (HTR2A) small molecule agonists, cell-based qHTS assay (AID 1963587); also: nearly all actives have a fitted effect of over 30% in size
Method in brief: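 HTR2A-CHO cells, plated 18 h at 37 C/5% CO2, dye-loaded 1 h at 37 C; compounds in DMSO added by pin tool (agonist mode). Intracellular calcium flux read as kinetic fluorescence on FDSS over 2 min at 1 s intervals.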

[13] = molecular target: Muscarinic acetylcholine receptor M1 (Homo sapiens) (UniProt P11229); assay: Cholinergic receptor muscarinic 1 (CHRM1) small molecule antagonists, cell-based qHTS assay (AID 1963588); also: nearly all actives have a fitted effect of over 40% in size
Method in brief: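 Compounds were tested at 15 concentrations in three independent runs. Dye-loaded CHRM1-CHO cells were exposed 5 min at room temperature before stimulation by acetylcholine added at 50nM. Intracellular calcium was read kinetically on FDSS for 3 min.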

[14] = molecular target: Muscarinic acetylcholine receptor M1 (Homo sapiens) (UniProt P11229); assay: Cholinergic receptor muscarinic 1 (CHRM1) small molecule agonists, cell-based qHTS assay (AID 1963589); also: nearly all actives have a fitted effect of over 35% in size
Method in brief: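 qHTS, 15-point titration, 3 independent runs: compounds pin-transferred onto dye-loaded CHRM1-CHO cells (human M1), calcium fluorescence followed every second to detect agonism.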

[15] = cAMP Responsive Elements (CRE) small molecule agonists, cell-based qHTS assay (AID 1963590)
Method in brief: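 Quantitative HTS for CRE agonists: HEK 293T CRE-bla cells, overnight plating, 3 h compound incubation at 37 C/5% CO2, then 2 h room-temperature LiveBLAzer B/G FRET substrate loading.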

[16] = cAMP Responsive Elements (CRE) small molecule antagonists, cell-based qHTS assay (AID 1963591; active = well fitted inhibition curve with a large enough effect in the signal ratio in the repeat runs, not every such curve was filed as active; the % refers to the signal ratio)
Method in brief: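 Fluorescence intensity from cleaved LiveBLAzer B/G substrate (2 h, room temperature) quantified CRE-bla activity in HEK 293T cells exposed 3 h to compound with 0.25 uM final NKH477.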

[17] = molecular target: Beta-2 adrenergic receptor (Homo sapiens) (UniProt P07550); assay: Adrenergic beta2 receptor (ADRB2) small molecule agonists, cell-based qHTS assay (AID 1963593);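 also: CHO cells stably overexpressing human ADRB2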
Method in brief: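 CHO cells stably over-expressing ADRB2 were plated overnight at 37C, then dosed with compounds plus a stimulation mix containing 100uM IBMX and 25uM Ro-20-1724 for 0.5hr at room temperature. cAMP was measured by HTRF competition, 1hr.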

[18] = molecular target: D(2) dopamine receptor (Homo sapiens) (UniProt P14416); assay: Dopamine D2 receptor (DRD2) small molecule agonists, cell-based qHTS assay (AID 1963594); also: nearly all actives have a fitted effect of over 35% in size; also: potency is read from the fitted curve at half-maximal effect
Method in brief: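 HEK293 cells stably expressing DRD2 were cultured 24 h at 37 C, then given Ro20-1724 (0.1 mM final) and compounds for 10 min at room temperature. NKH477 (200nM) was then added for 30 min. cAMP was read by HTRF.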

[19] = molecular target: D(2) dopamine receptor (Homo sapiens) (UniProt P14416); assay: Dopamine D2 receptor (DRD2) small molecule antagonists, cell-based qHTS assay (AID 1963595; active = well fitted inhibition curve with a large enough effect in the signal ratio in the repeat runs, with a control signal flat; the % refers to the signal ratio; also: potency is read from the fitted curve at half-maximal effect)
Method in brief: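 Cells were plated and grown for 24 h at 37 °C. Ro20-1724 (0.1 mM final) went in first, then compound for 10 min. NKH477 (200 nM) with quinpirole (12 nM) followed for 30 min at RT, then HTRF detection reagents for 1 h.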

[20] = molecular target: Beta-2 adrenergic receptor (Homo sapiens) (UniProt P07550); assay: Adrenergic beta2 receptor (ADRB2) small molecule antagonists, cell-based qHTS assay (AID 1963592); also: series mostly up to about 92 µM; nearly all actives have a fitted effect of over 50% in size
Method in brief: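 Assay format: CHO-ADRB2 cells, 18-20hr seeding at 37C/5% CO2, then compound plus 1nM isoproterenol agonist mix for 0.5hr RT. Homogeneous time-resolved fluorescence cAMP detection after 1hr, expressed as 665/615 nm ratio.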

Sequence of Gonadotropin-releasing hormone receptor (Homo sapiens) (P30968 whole entry, looked up): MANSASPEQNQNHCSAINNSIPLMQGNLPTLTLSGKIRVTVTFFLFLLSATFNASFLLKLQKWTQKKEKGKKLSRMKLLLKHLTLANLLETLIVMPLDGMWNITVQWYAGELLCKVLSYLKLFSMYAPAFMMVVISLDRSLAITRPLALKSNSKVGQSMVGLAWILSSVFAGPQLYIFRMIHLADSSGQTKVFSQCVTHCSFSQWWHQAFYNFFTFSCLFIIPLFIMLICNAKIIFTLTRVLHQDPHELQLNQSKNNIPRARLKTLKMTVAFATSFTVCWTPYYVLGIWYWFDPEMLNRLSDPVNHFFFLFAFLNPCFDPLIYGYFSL
Sequence of Beta-2 adrenergic receptor (Homo sapiens) (P07550 whole entry, looked up): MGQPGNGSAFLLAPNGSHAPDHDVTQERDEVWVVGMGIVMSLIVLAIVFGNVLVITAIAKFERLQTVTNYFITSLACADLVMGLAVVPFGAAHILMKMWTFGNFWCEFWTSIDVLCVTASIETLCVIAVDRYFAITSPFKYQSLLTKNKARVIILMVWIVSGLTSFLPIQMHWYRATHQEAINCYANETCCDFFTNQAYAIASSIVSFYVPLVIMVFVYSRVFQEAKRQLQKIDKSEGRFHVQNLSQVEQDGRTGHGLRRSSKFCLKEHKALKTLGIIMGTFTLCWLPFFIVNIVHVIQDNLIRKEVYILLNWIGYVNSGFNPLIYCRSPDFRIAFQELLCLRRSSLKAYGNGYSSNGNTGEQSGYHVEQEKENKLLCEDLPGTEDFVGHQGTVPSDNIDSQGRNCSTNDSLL
Sequence of D(2) dopamine receptor (Homo sapiens) (P14416 whole entry, looked up): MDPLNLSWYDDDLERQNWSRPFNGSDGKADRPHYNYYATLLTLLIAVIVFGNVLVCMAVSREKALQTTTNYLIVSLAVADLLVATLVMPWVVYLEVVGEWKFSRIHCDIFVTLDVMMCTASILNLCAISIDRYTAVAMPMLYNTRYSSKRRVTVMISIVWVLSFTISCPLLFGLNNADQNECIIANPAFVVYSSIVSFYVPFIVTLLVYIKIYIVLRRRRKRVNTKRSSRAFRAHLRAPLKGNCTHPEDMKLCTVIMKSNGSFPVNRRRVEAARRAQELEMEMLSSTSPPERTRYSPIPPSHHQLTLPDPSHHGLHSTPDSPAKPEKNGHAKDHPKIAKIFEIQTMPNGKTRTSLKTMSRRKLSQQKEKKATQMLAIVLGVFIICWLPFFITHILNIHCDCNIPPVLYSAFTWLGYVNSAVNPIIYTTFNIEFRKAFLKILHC
Sequence of 5-hydroxytryptamine receptor 2A (Homo sapiens) (P28223 whole entry, looked up): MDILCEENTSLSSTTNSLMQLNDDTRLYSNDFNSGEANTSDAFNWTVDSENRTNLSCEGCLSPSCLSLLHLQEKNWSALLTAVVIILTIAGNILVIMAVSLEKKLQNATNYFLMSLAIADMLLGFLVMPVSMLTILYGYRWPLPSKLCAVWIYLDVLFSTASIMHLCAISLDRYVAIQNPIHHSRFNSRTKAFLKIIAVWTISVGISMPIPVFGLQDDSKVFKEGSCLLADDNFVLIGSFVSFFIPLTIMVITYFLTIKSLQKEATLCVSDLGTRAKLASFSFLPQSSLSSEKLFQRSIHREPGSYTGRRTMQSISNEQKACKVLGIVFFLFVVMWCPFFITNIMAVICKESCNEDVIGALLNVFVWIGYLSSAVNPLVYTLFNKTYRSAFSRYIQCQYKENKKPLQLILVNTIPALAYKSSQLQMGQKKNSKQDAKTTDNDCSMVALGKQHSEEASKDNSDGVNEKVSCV
Sequence of KiSS-1 receptor (Homo sapiens) (Q969F8 whole entry, looked up): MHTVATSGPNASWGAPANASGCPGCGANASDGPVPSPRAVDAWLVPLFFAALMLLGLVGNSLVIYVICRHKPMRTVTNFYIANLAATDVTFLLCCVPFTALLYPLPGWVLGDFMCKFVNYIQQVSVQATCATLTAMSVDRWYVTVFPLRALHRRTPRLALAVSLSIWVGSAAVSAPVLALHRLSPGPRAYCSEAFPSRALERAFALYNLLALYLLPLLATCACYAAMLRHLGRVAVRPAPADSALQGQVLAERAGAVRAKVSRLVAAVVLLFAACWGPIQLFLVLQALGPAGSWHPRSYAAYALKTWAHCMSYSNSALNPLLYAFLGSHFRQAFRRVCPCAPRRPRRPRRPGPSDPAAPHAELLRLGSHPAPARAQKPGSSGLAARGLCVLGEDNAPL
Sequence of Muscarinic acetylcholine receptor M1 (Homo sapiens) (P11229 whole entry, looked up): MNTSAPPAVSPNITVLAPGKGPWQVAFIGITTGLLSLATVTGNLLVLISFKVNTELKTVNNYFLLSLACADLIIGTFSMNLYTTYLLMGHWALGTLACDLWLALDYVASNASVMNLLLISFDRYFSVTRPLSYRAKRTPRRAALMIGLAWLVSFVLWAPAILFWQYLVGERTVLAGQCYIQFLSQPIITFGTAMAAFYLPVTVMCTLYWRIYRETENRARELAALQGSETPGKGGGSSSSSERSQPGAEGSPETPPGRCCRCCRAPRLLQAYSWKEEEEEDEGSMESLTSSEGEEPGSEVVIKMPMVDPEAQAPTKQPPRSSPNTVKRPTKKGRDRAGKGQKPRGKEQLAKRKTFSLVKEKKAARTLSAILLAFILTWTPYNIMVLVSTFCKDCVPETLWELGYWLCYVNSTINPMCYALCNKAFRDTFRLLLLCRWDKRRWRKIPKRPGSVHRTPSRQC

Row | Compound | Potency [1] | Potency [2] | Potency [3] | Potency [4] | Potency [5] | Potency [6] | Potency [7] | Potency [8] | Potency [9] | Potency [10] | Potency [11] | Potency [12] | Potency [13] | Potency [14] | Potency [15] | Potency [16] | Potency [17] | Potency [18] | Potency [19] | Potency [20]
1 | C=C(C)C1CC=C(C)C(OC(C)=O)C1 (configuration not stated) | inactive | inactive | inactive | inactive | inactive | inactive | inactive | inactive | inactive | inactive | inactive and 3.75 µM (active) | inactive | inactive | inactive | inactive | inactive | inactive | inactive | inactive | 
2 | CNC[C@H](O)c1cccc(O)c1 | inactive | inactive | inactive | inactive | inactive | inactive | inactive |  | inactive |  | inactive | inactive | inactive | inactive |  |  |  | inactive | 61.1 µM (active) and 29.8 µM (active) | inactive
3 | CC(COc1ccccc1)N(CCCl)Cc1ccccc1 (configuration not stated) | inactive | inactive | inactive | inactive | inactive | inactive | inactive |  |  |  |  | inactive | inactive | inactive |  | inactive | inactive | 13.2 µM (active) and 7.22 µM (active) | inactive | inactive
4 | Cc1noc(NS(=O)(=O)c2ccc(N)cc2)c1C | inactive | inactive | inactive | inactive | inactive | inactive | inactive | inactive | inactive | inactive |  |  |  |  | inactive | inactive | inactive | inactive | inactive | inactive
5 | c1ccc2n[nH]nc2c1 | inactive | inactive | inactive | inactive | inactive | inactive | inactive | inactive | inactive | inactive | inactive |  | inactive | inactive | inactive | inactive | inactive | inactive | inactive | 
6 | CCNc1cccc(C)c1 | inactive | inactive | inactive | inactive | inactive | inactive | inactive |  | inactive | inactive | inactive | inactive | inactive | inactive | inactive | inactive | inactive | inactive | inactive | inactive
7 | CCCCC1C(=O)N(c2ccccc2)N(c2ccccc2)C1=O | inactive | inactive | inactive | inactive | inactive | inactive | inactive | inactive | inactive | inactive |  |  |  |  | inactive | inactive | inactive | inactive | inactive | inactive
8 | CCCCCC1C(=O)CCC1CC(=O)OC (configuration not stated) | inactive | inactive | inactive | inactive | inactive | inactive | inactive | inactive | inactive | inactive | inactive | inactive |  | inactive | inactive | inactive |  | inactive | inactive | inactive
9 | Nc1cc([N+](=O)[O-])ccc1C(=O)O | inactive | inactive | inactive | inactive | inactive | inactive | inactive | inactive |  | inactive | inactive | inactive |  | inactive | inactive |  |  |  | inactive | 
10 | Oc1ccccc1 | inactive | inactive | inactive | inactive | inactive | inactive | inactive | inactive | inactive | inactive |  |  |  |  | inactive | inactive | inactive | inactive | inactive | inactive
11 | CCCc1cc(=O)[nH]c(=S)[nH]1 | inactive | inactive | inactive | inactive | inactive | inactive | inactive | inactive | inactive | inactive |  |  |  |  | inactive | inactive | inactive | inactive |  | inactive
12 | CC1=CC(C)(C)Nc2ccccc21 | inactive | inactive | inactive | inactive | inactive | inactive | inactive |  | inactive | inactive | inactive | inactive | inactive | inactive |  |  | inactive |  | inactive | inactive
13 | CCOC(N)=O | inactive | inactive | inactive | inactive | inactive | inactive | inactive | inactive | inactive | inactive |  |  |  |  | inactive | inactive | inactive |  | inactive | inactive
14 | Cc1cnc(NC(=O)C2=C(O)c3ccccc3S(=O)(=O)N2C)s1 | inactive | inactive | inactive | inactive | inactive | inactive | inactive | inactive | inactive | inactive |  |  |  |  | inactive |  | inactive | inactive | inactive | 
15 | O=[N+]([O-])c1cc(C(F)(F)F)ccc1Cl | inactive | inactive | inactive | inactive | inactive | inactive |  | inactive | inactive | inactive | inactive | inactive | inactive | inactive | inactive | inactive | inactive | inactive | inactive | inactive
16 | O=S(=O)(O)c1ccc2cc(O)ccc2c1 | inactive | inactive | inactive | inactive | inactive | inactive | inactive |  |  | inactive | inactive | inactive | inactive | inactive | inactive | inactive | inactive | inactive | inactive | 
